“And” between values parts separate entries of the source, which are not always exact repeats. Equal values may be shown once. Records with an inconclusive call do not appear. The source made the active and inactive calls. Unless noted, how the calls were made is not given here.
Assays:
[1] = target: Ubiquitin carboxyl-terminal hydrolase 2 (Homo sapiens) (UniProt O75604); assay: qHTS for Inhibitors of Ubiquitin-specific Protease USP2a Using CHOP2 as the Reporter: K484 Substrate (AID 652173; active means well fitted curve in the direction sought with a large enough effect; an effect the other way counts as inactive or inconclusive;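 further: cleavage of internally quenched K48 di-ubiquitin substrate measured as rising fluorescence over time; nearly all actives have a fitted effect of over 70% in size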)
Procedure, shortened: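 USP2 (dispensed at 5 nM) was pinned with compounds, then DiUb K48 internally quenched fluorescent substrate (dispensed at 100 nM) was added. The buffer was 20 mM Tris pH 8, 2 mM beta-mercaptoethanol and 0.05% CHAPS. Cleavage was read kinetically as rising fluorescence, Ex 525/Em 598.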

[2] = target: Tyrosine-protein kinase Yes (Homo sapiens) (UniProt P07947); assay: qHTS for small molecule inhibitors of Yes1 kinase: Primary Screen (AID 686947; active means well fitted curve in the direction sought with a large enough effect; an effect the other way counts as inactive or inconclusive;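 further: plate controls were DMSO with enzyme for no effect and no-enzyme DMSO wells for full effect; nearly all actives have a fitted effect of over 60% in size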)
Source text: The Src family of non-receptor protein tyrosine kinases contains nine members, including Yes1, Src, Fyn, Lyn, and […]. These kinases have important roles in a variety of cellular functions, such as cell proliferation, survival, and differentiation. Src, the most well characterized member of this family, has been previously identified as a proto-oncogene. […] In melanoma, it has been shown that Yes1, and not other family members, such as Src, is functionally involved in the malignant phenotype. Additionally, a recent study examining the downregulation of Yes1 by shRNA found significant effects on cell survival/growth for basal-like and Her2-positive breast cancers. […]
Two micoliter of Yes1 enzyme (columns 1-2, 5-48; Millipore, Billerica, MA) are dispensed into Greiner, white solid-bottom 1536-well assay plates; columns 3 and 4 receive buffer without Yes1 as a control for maximum inhibition. […] The production of ADP is then quantified by the ADP-Glo Kit (Promega, Madison, WI). First, 2 uL of the first kit reagent is added, and the reaction is incubated for 45 minutes; then, 4 uL of the second kit reagent are added and the reaction is incubated for 30 minutes at which time the luminescence is read on a Viewlux plate reader (Perkin-Elmer, Waltham, MA). […]

[3] = qHTS for small molecule inhibitors of Yes1 kinase: Counter Assay (AID 686950; active means well fitted curve in the direction sought with a large enough effect; an effect the other way counts as inactive or inconclusive;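 further: no kinase present so only ADP-Glo detection of a fixed ADP amount is tested; luminescence from ADP-Glo reporting ADP in a fixed ATP and ADP mixture; 0% = DMSO wells with ATP plus ADP and -100% = ATP-only wells without ADP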)
Procedure, shortened: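 Luminescence read-out from ADP-Glo quantifies a fixed ADP amount (0.02 mM ADP with 0.08 mM ATP) after 60 min at room temperature; signal is normalized between DMSO wells with ATP/ADP and with 0.1 mM ATP alone.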

[4] = qHTS profiling for inhibitors of Plasmodium falciparum (3D7) proliferation (AID 743322);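 further: infected erythrocytes exposed to compound for 72 h before lysis; 100% = DMSO vehicle wells and 0% = 0.29 µM artemisinin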; settings: P. falciparum 3D7 proliferation; at 28.7 µM (top of the series)
Procedure, shortened: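 Erythrocytes infected with P. falciparum (0.3% parasitemia, 2.5% hematocrit) incubated with compounds 72 h at 37 C, 5% CO2. Lysis with saponin/Triton buffer containing SYBR Green I, overnight at room temperature in the dark; DNA fluorescence (485/535 nm) normalised to 0.29 uM artemisinin and DMSO.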

[5] = qHTS profiling for inhibitors of Plasmodium falciparum (DD2) proliferation (AID 743323); settings: lower = more inhibition; at 28.7 µM (top of the series)
Procedure, shortened: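 P. falciparum Dd2-infected erythrocytes (0.3% parasitemia, 2.5% hematocrit) exposed 72 h at 37 C, 5% CO2. Lysis with SYBR Green, overnight at room temperature, fluorescence 485/535 nm; normalized to 0.29 uM artemisinin and DMSO.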

Tyrosine-protein kinase Yes (Homo sapiens), sequence (P07947 whole entry, looked up): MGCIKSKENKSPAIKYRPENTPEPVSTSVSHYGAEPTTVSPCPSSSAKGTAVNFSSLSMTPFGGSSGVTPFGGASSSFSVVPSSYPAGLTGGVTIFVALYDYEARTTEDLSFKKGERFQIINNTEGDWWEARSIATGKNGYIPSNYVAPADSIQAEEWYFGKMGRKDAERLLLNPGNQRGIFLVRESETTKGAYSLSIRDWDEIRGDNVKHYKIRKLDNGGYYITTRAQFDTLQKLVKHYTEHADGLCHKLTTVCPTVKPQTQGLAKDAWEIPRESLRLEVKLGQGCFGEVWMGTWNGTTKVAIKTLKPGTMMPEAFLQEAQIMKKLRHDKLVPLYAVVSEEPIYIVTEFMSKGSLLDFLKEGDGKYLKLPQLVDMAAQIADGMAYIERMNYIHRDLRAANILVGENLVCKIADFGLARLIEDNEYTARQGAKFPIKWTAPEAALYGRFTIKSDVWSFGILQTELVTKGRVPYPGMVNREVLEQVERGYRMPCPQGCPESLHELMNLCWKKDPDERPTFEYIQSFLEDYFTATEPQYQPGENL
Ubiquitin carboxyl-terminal hydrolase 2 (Homo sapiens), sequence (O75604 whole entry, looked up): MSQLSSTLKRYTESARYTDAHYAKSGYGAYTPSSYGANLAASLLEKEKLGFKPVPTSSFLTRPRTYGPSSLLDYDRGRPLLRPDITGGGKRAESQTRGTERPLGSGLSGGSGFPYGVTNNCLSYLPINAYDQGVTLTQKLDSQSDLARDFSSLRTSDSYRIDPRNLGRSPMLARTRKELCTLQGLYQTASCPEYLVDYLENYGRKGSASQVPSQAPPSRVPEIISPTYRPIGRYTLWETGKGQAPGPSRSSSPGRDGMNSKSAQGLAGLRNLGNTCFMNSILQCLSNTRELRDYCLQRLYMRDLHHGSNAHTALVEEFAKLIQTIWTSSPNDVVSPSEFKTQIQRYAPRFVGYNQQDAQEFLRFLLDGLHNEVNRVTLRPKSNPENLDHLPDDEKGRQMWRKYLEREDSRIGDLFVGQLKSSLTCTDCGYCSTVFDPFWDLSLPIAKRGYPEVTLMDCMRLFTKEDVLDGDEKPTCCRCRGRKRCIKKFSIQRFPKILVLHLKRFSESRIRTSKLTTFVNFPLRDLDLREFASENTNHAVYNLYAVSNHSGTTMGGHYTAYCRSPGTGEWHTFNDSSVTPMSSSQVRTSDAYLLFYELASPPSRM

| Structure (SMILES) | outcome [1] | outcome [2] | outcome [3] | remaining parasite growth % (stronger effect = lower value) [4] | activity, percent of control [5] |
| --- | --- | --- | --- | --- | --- |
| Cc1cc(NS(=O)(=O)c2ccc(N)cc2)no1 | inactive | – | – | – | – |
| O=P1(N(CCCl)CCCl)NCCCO1 (stereo not given) | – | inactive | inactive | 108% and 105% | 108% and 125% |
